Reference: ChEMBL document CHEMBL3988442, “University of Dundee, Small-Polar-MMV Screening Library” (2021)
Out of some 48,000 compounds screened, about 13,000 (27%) showed an effect of 50% or more. This is one part of the list.

system: Wolbachia pipientis; test: Anti-Wolbachia Cell-Based Screen; type: functional; parameters: scale not given: in the data most compounds retested in dose-response had high values; conditions: 5 µM

Row | SMILES | Percent Effect
1 | CN1CCC2(CC1)CNC(=O)c1ccccc1O2 | -4.791%
2 | CCC(=O)N1CCN(Cc2cnc(C)nc2)[C@H]2CS(=O)(=O)C[C@H]21 | 99.52%
3 | O=C(NCC1CC1)C1CCC2(CCNCC2)C1 (configuration not stated) | -14.8%
4 | OCCN1CCOC2(CCCN(c3ncccn3)C2)C1 (configuration not stated) | 10.98%
5 | Fc1cccc(O[C@@H]2C[C@H]3CN(Cc4ccccn4)CCN3C2)c1.O=C(O)C(F)(F)F.O=C(O)C(F)(F)F | -1.961%
6 | CN1C(Cn2cccn2)C[C@@H]2CN(Cc3cccnc3)CC[C@@H]21.O=C(O)C(F)(F)F.O=C(O)C(F)(F)F.O=C(O)C(F)(F)F.O=C(O)C(F)(F)F (some centres not stated) | 103.4%
7 | Cc1nc(CN2CCO[C@H]3CN(C(=O)c4ccncc4)C[C@H]32)cs1 | 6.304%
8 | Cc1ccnc(CC(C)N(C)Cc2ccc3c(c2)CCO3)c1 (configuration not stated) | 8.665%
9 | O=C1NC[C@H]2CN(Cc3ccnc4ccccc34)CCN12 | 12.9%
10 | O=S1(=O)NCC2(CCN(Cc3ccc(Cl)s3)C2)Oc2ncccc21 (configuration not stated) | 120.8%
11 | O=C(O)C(F)(F)F.O=C(O)C(F)(F)F.O=C(O)C(F)(F)F.c1ccc(CN2CC[C@H]3[C@H]2CCN3c2ncccn2)nc1 | -2.728%
12 | CC(C)CN1C(=O)C2(CCCC2)NC1c1cccnc1 (configuration not stated) | -3.888%
13 | c1cc(CN2CCOCC3(CCNCC3)C2)ccn1 | -46.48%
14 | CC[C@H]1CN2CC[C@H]1C[C@@H]2CNC(=O)NC1CCCCC1 | -4.604%
15 | Cc1ccc(C(=O)N2C[C@H]3CN(Cc4csc(C)n4)C[C@H]3C2)cn1 | 93.97%
16 | COCCN1CCO[C@@H]2CN(S(=O)(=O)c3cccnc3)C[C@@H]2C1.O=C(O)C(F)(F)F.O=C(O)C(F)(F)F | 120.4%
17 | Cc1noc(C)c1CN1CCCC2(C1)CN(c1nncs1)CCO2 (configuration not stated) | -8.738%
18 | CN(Cc1ccco1)[C@@H]1CN(Cc2cccnc2)[C@@H]2CCCO[C@H]12.O=C(O)C(F)(F)F.O=C(O)C(F)(F)F.O=C(O)C(F)(F)F | 8.312%
19 | Cc1cccc(CN2CCN3C[C@H](Oc4cccnc4)C[C@H]3C2)n1.O=C(O)C(F)(F)F.O=C(O)C(F)(F)F.O=C(O)C(F)(F)F | -1.606%
20 | Fc1ccc(CN2C[C@@H](OCc3ccccn3)[C@H]3COC[C@H]32)cc1.O=C(O)C(F)(F)F.O=C(O)C(F)(F)F | 103%
21 | Cc1noc(C)c1CN1CCO[C@H]2[C@H](Oc3ccccn3)CC[C@@H]21.O=C(O)C(F)(F)F.O=C(O)C(F)(F)F | -5.059%
22 | c1ccc(CNc2ncc(CN3CC[C@H]4CC[C@@H](C3)N4)cn2)cc1 | -14.93%
23 | CN1CCN([C@@H]2CN(C(=O)Cc3ccsc3)[C@@H]3CCCO[C@H]23)CC1.O=C(O)C(F)(F)F.O=C(O)C(F)(F)F | -4.372%
24 | CC(C)CN1CCC2(CC1)C(=O)Nc1ccc(C(=O)N(C)C)cc12.O=C(O)C(F)(F)F | -3.196%

Row | SMILES | Percent Effect
25 | O=C(C[C@@H]1COC[C@H]2CN(C3CCC3)C[C@@H]12)NCc1cccnc1.O=C(O)C(F)(F)F.O=C(O)C(F)(F)F | 108.6%
26 | CCc1nc(CC(=O)N2CCCC2CN2CCCC2)cs1 (configuration not stated) | -9.906%
27 | CS(=O)(=O)N1CCOCC2(CN(Cc3ccccn3)CCO2)C1.O=C(O)C(F)(F)F.O=C(O)C(F)(F)F (configuration not stated) | -5.644%
28 | CCN(CC)CCN1CCO[C@H]2[C@@H](OCc3ccncc3)CC[C@@H]21.O=C(O)C(F)(F)F.O=C(O)C(F)(F)F.O=C(O)C(F)(F)F | 3.809%
29 | Cc1noc(C)c1CN1CCN(C)c2ncccc2C1.O=C(O)C(F)(F)F.O=C(O)C(F)(F)F | -16.26%
30 | CC(C)(C)CN1CCCC2(CCN(C(=O)c3ccc(O)nc3)C2)C1 (configuration not stated) | -6.955%
31 | Cl.O=C(C1CCCCC1)N1CC2(CCNCC2)C1 | -23.98%
32 | CNc1nccnc1C1CCN(C(C)C)CC1 | 92.81%
33 | Cc1noc(C)c1CN1CCCC2(C1)CN(c1nccs1)CCO2.O=C(O)C(F)(F)F (configuration not stated) | -6.248%
34 | O=C1N(Cc2cccnc2)C[C@H]2CN(C3CCOCC3)CCN12 | -6.635%
35 | CC(C)(C)n1cc(C2=CCN(CCN3CCCCCC3)CC2)cn1 | -14.66%
36 | CCCN1CCN(C(=O)Cc2nc(-c3ccco3)oc2C)CC1 | 1.326%
37 | O=C(C1CC1)N1CCN2C[C@H](c3ccccc3)[C@@H](CO)[C@H]2C1 | 105.4%
38 | C[C@@H]1CN(C2CCOC2)C[C@]12CCN(c1cccnc1)C2=O.O=C(O)C(F)(F)F.O=C(O)C(F)(F)F (some centres not stated) | 8.884%
39 | Cc1n[nH]c2c1C(c1ccc(O)c(Cl)c1)SCC(=O)N2 (configuration not stated) | 5.211%
40 | CNC(=O)[C@@H]1C[C@H]2CN(C(=O)c3ccccn3)C[C@H]2N1C(C)C | -10.28%
41 | CCCN(CCN(C)C)C(=O)Cc1cn2ccsc2n1 | -3.087%
42 | O=C(O)C(F)(F)F.O=C(O)C(F)(F)F.c1cnc(N2CCO[C@H]3CN(Cc4ccsc4)C[C@H]32)nc1 | 14.83%
43 | CN(Cc1nc2ccsc2c(=O)[nH]1)C[C@@H]1CCCN2CCCC[C@H]12 | 9.481%
44 | CN1CCCC(Cc2nccnc2Cl)CC1 (configuration not stated) | 111.8%
45 | CN(C)c1ncc2c(c1C(=O)O)CCN(Cc1ccco1)C2.O=C(O)C(F)(F)F.O=C(O)C(F)(F)F | 87.52%
46 | O=C(O)C(F)(F)F.c1cncc(N2CCO[C@H]3CN(CC4CCOC4)C[C@H]32)c1 (some centres not stated) | 94.42%
47 | FC(F)(F)c1cc(-c2cccs2)nc(N2CCN3CCCC3C2)n1 (configuration not stated) | 58.5%
